Test results taken from PubChem BioAssay AID588358 (NMMLSC, 2011).
In all, about 310,000 compounds went through this assay and about 1,500 (0.48%) were called active.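 How the source made its calls: active means binding more than 3 SD below its plate's average and above zero; inconclusive means below that plate limit but binding exactly zero; inactive means the rest.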 The full list was thinned out, with actives kept by preference.

Target: Desmoglein-3 (Homo sapiens) (UniProt P32926)
Test: inhibitors of pemphigus antibody binding to DSG3, primary screen, biochemical, bead-based, flow cytometry, scFv-GFP (AID 588358);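 further: hits lower antibody fragment binding to DSG3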
Details: DSG3-coupled beads, scFv-anti-DSG3-GFP binding, at 10 µM, hits give low values

Sequence of Desmoglein-3 (Homo sapiens) (P32926 whole entry, looked up, the tested form may be a part): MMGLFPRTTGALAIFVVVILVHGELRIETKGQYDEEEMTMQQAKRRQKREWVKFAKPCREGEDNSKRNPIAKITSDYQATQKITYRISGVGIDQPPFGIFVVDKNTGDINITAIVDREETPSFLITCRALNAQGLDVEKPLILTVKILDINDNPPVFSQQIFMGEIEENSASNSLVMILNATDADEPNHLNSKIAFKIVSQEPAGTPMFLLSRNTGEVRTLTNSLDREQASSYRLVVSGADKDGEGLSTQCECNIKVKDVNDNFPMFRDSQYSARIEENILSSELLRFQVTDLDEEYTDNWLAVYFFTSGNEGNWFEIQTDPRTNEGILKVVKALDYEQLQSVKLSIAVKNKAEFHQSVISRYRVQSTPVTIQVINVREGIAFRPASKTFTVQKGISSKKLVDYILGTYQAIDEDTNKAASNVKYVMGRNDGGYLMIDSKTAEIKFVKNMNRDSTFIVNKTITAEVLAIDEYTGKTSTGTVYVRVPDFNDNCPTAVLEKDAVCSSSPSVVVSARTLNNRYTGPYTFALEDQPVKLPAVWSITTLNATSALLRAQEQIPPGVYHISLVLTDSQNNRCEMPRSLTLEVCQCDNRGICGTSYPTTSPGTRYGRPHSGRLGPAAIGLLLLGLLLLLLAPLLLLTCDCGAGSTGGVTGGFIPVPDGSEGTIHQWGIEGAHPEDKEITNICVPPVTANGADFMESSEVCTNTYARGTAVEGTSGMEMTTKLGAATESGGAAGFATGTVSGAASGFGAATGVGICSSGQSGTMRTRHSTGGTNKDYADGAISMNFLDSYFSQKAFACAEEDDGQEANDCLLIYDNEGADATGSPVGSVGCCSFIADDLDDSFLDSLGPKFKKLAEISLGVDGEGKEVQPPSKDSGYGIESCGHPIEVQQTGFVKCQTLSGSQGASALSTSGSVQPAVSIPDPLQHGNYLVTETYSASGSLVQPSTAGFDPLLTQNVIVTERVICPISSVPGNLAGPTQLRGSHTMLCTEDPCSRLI

Binding (percent of control), inactive:
COc1ccc(CCNC(=O)c2cnc(Cl)c(Cl)c2)cc1 97.2%
Cn1nc(N)c2ncc(C(Cl)(Cl)Cl)nc21 100%
CCOc1cc(C2C(C(=O)c3ccco3)=C(O)C(=O)N2Cc2ccccc2)ccc1O (stereo not given) 104%
O=C(NN=Cc1ccc([N+](=O)[O-])cc1)C1CC1 122%
Cc1nc(-c2ccccc2)sc1C(=O)/C=C/N(C)C 97.8%
C(=N\N1CCN(c2ccccn2)CC1)/C1=C(N2CCOCC2)C(=C/c2ccccc2)/CC1 109%
CCC(Oc1ccccc1)C(=O)OCC(=O)Nc1c(C)nn(-c2ccccc2)c1C (stereo not given) 106%
CC1(C)CN(Cc2cccnc2)C(=O)[C@H]1CC(=O)Nc1ccc(Br)cc1 96.8%
Cc1ccc(S(=O)(=O)N2C[C@H]3n4c(=O)ccc(=O)n4C[C@H](OC(=O)NC4CCCC4)[C@@]3(O)C2)cc1 103%
CCOC(=O)c1cccc(NS(=O)(=O)c2c(C(=O)N3CCCCCC3)c(C)n(C)c2C)c1 99.4%
C/C(=N/NC(=S)Nc1ccccc1)c1ccc2c(c1)OCO2 98.1%
COc1ccc(/C=C/C(=O)N2CCCC2)cc1OC 105%
COc1ccc(CCNC(=O)CN(c2ccccc2)S(=O)(=O)c2ccccc2)cc1 97.8%
CCC(O)C1CCN(Cc2cn(-c3ccc(OC)cc3)nc2-c2cccc(F)c2)CC1 (stereo not given) 110%
CCOc1ccc(/C=C2\SC(=S)N(NC(=O)c3ccncc3)C2=O)cc1OC 106%
COc1ccc(S(=O)(=O)N(C)C)cc1NC(=O)COC(=O)c1n[nH]c2ccccc12 98.8%
Cc1ccc(-c2ccc(CN3C(C)C(=O)N(Cc4cn(CCC5OCCCO5)nn4)CCS3(=O)=O)cc2)cc1 (stereo not given) 104%
COc1ccccc1NC(=O)C(CC(=O)O)Cc1cc(C)cc(C)c1 (stereo not given) 96.8%
CC1C(=O)N(Cc2cn(CC3CCCCC3)nn2)CCS(=O)(=O)N1Cc1ccc(-c2cccc(N(C)C)c2)cc1 (stereo not given) 101%
Cc1cccc(-c2nc(Nc3ccc(O)cc3)c3ccccc3n2)c1 324%
Cc1[nH]c2ccccc2c1C(=O)C(=O)NCc1nnnn1-c1cccc(F)c1 110%
Cc1ccc(S(=O)(=O)N2C[C@H]3C(=O)C[C@@H](c4cccc5ccccc45)N(S(=O)(=O)c4ccc(C)cc4)[C@H]3C[C@H]2c2ccc(Cl)cc2)cc1 99.7%
Cc1ccc(C(=O)N2CCCc3ccccc32)c(Cl)c1 104%
Cc1cc(C)cc(NC(=O)COc2coc(CN3CCN(c4ccccc4)CC3)cc2=O)c1 104%
O=C(O)C1CCCN1c1nc(Cl)ccc1[N+](=O)[O-] (stereo not given) 90.2%
CC(C)(C)C(=O)OCc1nc(-c2ccc(O)c(O)c2)cs1 103%
COc1ccc(/C=C2\SC(=S)N(CCCC(=O)NC3CCCC3)C2=O)cc1OC 109%
O=C(c1ccc(CSc2ccccc2)cc1)N1CCCCCC1 105%
O=C(c1cc(-c2ccc(F)cc2)on1)N1CCN(c2ccc(F)cc2)CC1 91%
COC(=O)c1ccccc1N=NNc1ccc([N+](=O)[O-])cc1 104%
O=C(O)c1ccc(S(=O)(=O)c2ccccc2)s1 123%
Cc1ccc(C(=O)N[C@H](C(=O)N2CCN(c3ncccn3)CC2)C(C)C)cc1 96.6%
COc1ccc(CN2C(=O)C(CC(=O)NCc3cccc4ccccc34)CC(C(=O)N3CCOCC3)=C2C)cc1 (stereo not given) 102%
Cc1ccc(S(=O)(=O)NN=C2CC(C)(C)CC(=O)C2(C)C)cc1 98.4%
CC(C)n1ncc2c(C(=O)N3CCN(Cc4cccs4)CC3)cc(C3CC3)nc21 101%
COc1ccc(CN(Cc2ccc(OC)cc2)C(=O)c2cccs2)cc1 100%
CCOC(=O)CNc1nc(Cl)nc(Nc2ccccc2)n1 90.6%
CC(=O)Nc1ccc(C=Cc2ccc([N+](=O)[O-])cc2)cc1 101%
COc1cccc(/C=C2\SC(=S)N(CCCC(=O)N3CCOCC3)C2=O)c1 99.8%
C[C@H]1Cn2cnc(C(=O)N[C@@H](Cc3c[nH]c4ccccc34)C(=O)OC(C)(C)C)c2C(=O)N1 98.2%

Binding (percent of control), active:
COC(=O)Cn1c(=NC(=O)c2cc(OC)c(OC)c(OC)c2)sc2cc(OC)ccc21 88.6%
CCOc1ccc(Cn2nnc(C(=O)Nc3ccc(OC)cc3OC)c2N)cc1 81.7%
O=C(c1cc(-c2ccc(Cl)cc2)on1)N1CCN(c2ccccc2)CC1 24.2%
CNS(=O)(=O)c1ccc(NC(=O)Nc2ccc3c(c2)OCO3)cc1 66.6%
COc1cc(OC)cc(C(=O)NCCSCc2ccc(Cl)cc2)c1 76.3%
COc1cccc(/C=N\Nc2nncc(-c3ccccc3)n2)c1 90.1%
CC(=O)Nc1ccc(NC(=O)CSc2ncnc3c2cnn3Cc2ccccc2)cc1 76.2%
CCC(=O)Nc1ccc(Nc2nc(Cl)nc(Nc3ccc(NC(=O)CC)cc3)n2)cc1 81.3%
Cc1coc2c(O)cc3c(c12)OC1(N2CCCCC2)C(=O)NCCCC31 (stereo not given) 62.7%
CCOC(=O)c1sc(NC(=O)C(CC)Sc2nccn2C)nc1C (stereo not given) 83.3%
